# PfHsp90 set2: growth inhibition of PfHsp90-expressing yeast, primary screen, antimalarial PfHsp90 inhibitor project, S. cerevisiae, BacTiter-Glo luminescence, single point, set 2; actives 0.32% (n = 310,000); AID 504621, 2011; BacTiter-Glo ATP, 48 h; yeast lacking PDR1 and PDR3 efflux regulators; inhibition, % at 9.4 µM;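 active means every replicate shows inhibition above about 80%, whatever the replicate mean, limit read from the data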;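 further: 0% = DMSO neutral controls and 100% = 20 µM radicicol positive controls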
# tim23-1 inh: growth inhibitors of tim23-1 mutant yeast, primary screen, luminescence, uHTS. S. cerevisiae tim23-1 growth, BacTiter-Glo luminescence, 24 h. inhibition, % at 20 µM. actives 1.3% (n = 330,000);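 active means growth inhibition of the mutant yeast at or above 50%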;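 further: temperature-sensitive mutant grown at 25 °C; plate controls were DMSO-treated mutant yeast for no effect and medium wells lacking yeast for full effect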
# tim10-1 inh: growth inhibitors of tim10-1 mutant yeast, primary screen, luminescence, uHTS. S. cerevisiae tim10-1 ts strain growth, BacTiter-Glo, 24 h. inhibition, % at 20 µM. actives 2.2% (n = 330,000);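 active means inhibition of at least 40%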;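 further: mutant grown at 25 °C; 0% = DMSO wells with yeast and 100% = wells holding no yeast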
# NALP3 yeast inh: NALP3 inflammasome inhibitors in reconstituted yeast, primary screen, luminescence, uHTS. Yeast reconstituted NLRP3/ASC/caspase-1, beta-gal luminescence, 24 h. inhibition, % at 10 µM. actives 0.39% (n = 330,000). AID 2825, 2010;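 active means inhibition of 50% or more; inactive means inhibition below 50%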;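 further: plate controls were induced DMSO wells for no effect and uninduced yeast grown without galactose for full effect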
# TIM10 inh: growth inhibitors of isogenic TIM10 control yeast, primary screen, counter-screen for tim10-1 yeast inhibitor project, luminescence, uHTS | S. cerevisiae TIM10 strain growth, BacTiter-Glo luminescence, 24 h | inhibition, % at 10 µM | actives 1.4% (n = 330,000) | AID 463195, 2010;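 active means inhibition of 40% or more at the single tested concentration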;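 further: wild-type TIM10 isogenic control strain grown at permissive 25 °C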
# tim10-1 confirm: growth inhibitors of tim10-1 mutant yeast, confirmation, single concentration, luminescence, S. cerevisiae | actives 56% (n = 7,400) | S. cerevisiae tim10-1 ts strain growth, BacTiter-Glo, 24 h | inhibition, % at 20 µM | shares compounds with tim10-1 inh;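 active means inhibition of yeast growth at or above a set limit in either of two repeat tests at 20 µM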;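 further: tim10-1 mutant grown at permissive 25 °C to find synthetic lethal compounds; 0% = DMSO yeast wells and 100% = medium wells without yeast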
# tim10 confirm: growth inhibitors of wild-type TIM10 yeast, confirmation, counter-screen for tim10-1 synthetic lethality project, single concentration, luminescence, S. cerevisiae; AID 463215, 2010; actives 63% (n = 4,600); inhibition, % at 10 µM; S. cerevisiae tim10 strain growth, BacTiter-Glo luminescence, 24 h; shares compounds with TIM10 inh;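 active means inhibition of yeast growth at or above a set limit in either of two replicates at 10 µM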;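 further: this counterscreen used the strain with wild-type TIM10; 0% = yeast with DMSO and 100% = medium wells lacking yeast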
# The depositor's hits bear a star; ? = inconclusive; / = not tested or not shown. Only some compounds are listed: those with a hit (about 3.7% of all), similar ones and a draw of the others.
SMILES,PfHsp90 set2,tim23-1 inh,tim10-1 inh,NALP3 yeast inh,TIM10 inh,tim10-1 confirm,tim10 confirm
CC(=O)c1cccc(NC(=O)C2=CC(c3ccc4c(c3)OCO4)=NS(=O)(=O)N2C)c1,-10.3,0.9,0.0,10.0,5.3,/,/
CCC(=O)OCCNc1cc(Sc2nc3ccccc3s2)c2nonc2c1[N+](=O)[O-],11.2,27.5,93.2*,32.0,77.4*,91.0*,94.2*
COc1ccccc1N1CCN(C(=O)/C=C/c2c(Cl)nc3ccccn23)CC1,-10.2,43.6,58.7*,30.5,42.2*,50.8*,35.9*
O=C(Oc1ccc(F)cc1C(=O)/C=C/c1cccs1)c1cccc([N+](=O)[O-])c1,-16.5,20.8,50.8*,-7.0,49.9*,39.5*,1.0
COc1ccc(N2CCC(CNC(=S)Nc3cccc(C)c3)C2)cc1 (centres undefined),-7.0,41.4,-6.2,17.8,25.9,/,/
N#Cc1c2n(c(=O)[nH]c1=O)CCCCC2,11.2,-0.4,4.6,23.6,1.9,/,/
O=C1c2ccccc2C(=O)c2c1ccc1c(=O)n(C3CCCCC3)[nH]c21,-13.4,44.1,49.5*,8.9,50.5*,39.0*,53.6*
Cc1ccc(OCC(=O)NC(=S)Nc2ccccn2)c(Br)c1,-6.4,7.7,12.4,11.9,11.8,/,/
CC(C)C[C@@H](CN1CCCC1CN1C(=S)NC[C@@H]1Cc1ccc(O)cc1)N1C[C@H](Cc2ccc(O)cc2)N(CCc2ccccc2)C1=S (some centres undefined),7.7,/,/,/,/,/,/
CC(C)c1ccc(CNCCCSc2ncccn2)cc1,4.0,19.2,11.8,14.1,-4.8,/,/
Cc1cc(Cl)ccc1NC(=S)NCCc1ccc(Cl)cc1,-12.3,41.7,35.4,14.3,23.2,/,/
O=C(CCC(=O)N1CCN(c2cccc(Cl)c2)CC1)c1cccs1,/,8.1,-9.9,8.3,-22.6,/,/
O=C(NC(=S)Nc1ccccc1N1CCCCC1)c1ccccc1,-10.8,49.0,47.9*,9.0,59.9*,44.5*,47.0*
O=C(ON=C1CCN(S(=O)(=O)c2ccccc2)CC1)c1cccc(Cl)c1,/,45.3,66.5*,-9.5,46.8*,67.0*,55.0*
CC(=O)c1sc(NC(=O)c2ccccc2)nc1-c1ccccc1,-42.6,24.2,-5.8,0.7,33.8,/,/
OC1CCN(c2cc(-c3ccccc3)nc3cc(-c4ccc(F)cc4)nn23)CC1,12.6,16.1,31.2,20.5,31.7,/,/
Cc1ccc2occ(/C=N/NC(=O)c3ccc(Cl)cc3)c(=O)c2c1,9.2,40.7,18.9,10.5,5.6,/,/
CC1CCN(c2ccccc2NC(=S)NC(=O)c2cccs2)CC1,-10.5,40.8,48.9*,24.8,48.2*,33.9*,37.6*
S=c1[nH]ncn2c1cc1oc3ccccc3c12,-22.2,-33.9,13.0,7.0,-6.4,/,/
NS(=O)(=O)c1ccc(CCNC(=O)COC(=O)C2CCN(c3ccc(C(F)(F)F)cn3)CC2)cc1,-18.0,6.9,-2.1,18.4,-9.4,/,/
Cc1ccc(-n2ncc3c2CCCC3NC(=O)c2ccoc2)cc1C (centres undefined),13.7,25.5,26.2,6.9,14.9,/,/
COc1cccc(CN(C)CCCn2cnc(C(=O)Nc3ccc(C)c(C)c3)n2)c1,6.4,/,/,/,/,/,/
COc1cccc(N2CCN(C(=O)c3ccc4nc(N5CCCCC5)sc4c3)CC2)c1,4.7,24.9,39.8,18.2,9.4,/,/
CCCC1CC(C)(c2csc(Nc3ccc(OCC)cc3)n2)OC1=O (centres undefined),-12.2,48.4,40.4*,-1.3,48.3*,29.9,46.1*
CC(C)OC(=O)CN1C(=O)S/C(=C/c2ccc(N3CCCCC3)o2)C1=O,?,43.7,46.1*,23.2,45.7*,72.0*,83.1*
SMILES,PfHsp90 set2,tim23-1 inh,tim10-1 inh,NALP3 yeast inh,TIM10 inh,tim10-1 confirm,tim10 confirm
CCS(=O)(=O)N1Cc2ccccc2CC1C(=O)NC(C)C12CC3CC(CC(C3)C1)C2 (centres undefined),-13.0,35.2,41.1*,19.9,46.5*,30.5*,-16.6
CC(=O)C(Sc1nc(N(C)C)nc(N(C)C)n1)C(=O)Nc1ccccc1 (centres undefined),6.0,27.8,40.0*,3.9,96.7*,23.2,15.9
CCOC(=O)c1sc(NC(=S)NC(=O)CC(C)C)cc1C,-25.7,6.9,53.1*,12.4,57.9*,41.9*,51.4*
Cc1onc(-c2ccccc2Cl)c1C(=O)O/N=C(\N)c1ccc([N+](=O)[O-])o1,-10.6,39.3,49.2*,13.5,44.2*,28.1,44.0*
O=C1C2C3C=CC(C4CC34)C2C(=O)N1/N=C/c1ccc(-c2ccc([N+](=O)[O-])cc2)o1 (centres undefined),-16.8,5.7,16.9,5.1,5.6,/,/
N/C(=N\OC(=O)COc1ccc2ccccc2c1Br)c1cccnc1,/,12.9,-3.4,13.6,7.9,/,/
CCOC(=O)C1=CN(C(C)C)CCC1=O,4.5,/,/,/,/,/,/
O=S(=O)(NCCSCc1c(Cl)cccc1Cl)c1ccc2c(c1)OCCO2,25.3,48.1,53.5*,-8.8,50.2*,45.0*,35.2*
CNC(=S)N/N=C/c1c(C)nn(-c2ccc(F)cc2)c1Cl,/,1.8,18.2,12.6,42.7*,/,-5.5
O=C(Oc1c(CN2CCOCC2)cc(Cl)c2cccnc12)c1cccs1,15.2,36.5,46.9*,37.7,41.5*,40.9*,26.5
CC(C)n1c(-c2ccc(C(C)(C)C)cc2)n[nH]c1=S,-38.0,46.9,42.6*,16.0,43.5*,35.0*,46.4*
COc1ccc2cc3cc(C(=O)NCCN4CCN(Cc5ccccc5)CC4)oc3nc2c1,-9.1,39.0,56.6*,14.7,75.4*,57.5*,-20.6
CCCCN(CC)CCCNC(=O)c1cc2cc3ccc(OC)cc3nc2o1,1.9,47.3,42.5*,14.5,65.9*,44.5*,-21.0
COc1ccccc1-c1noc(CCC(=O)NC2CCCC2)n1,3.3,2.6,-1.4,8.7,-0.6,/,/
CCOC(=O)CSc1nc2ccccc2n2c(C)nnc12,3.8,11.3,-3.5,11.2,2.1,/,/
Cc1ccc(C(=O)Nc2ccon2)cc1S(=O)(=O)N1CCCC1,-11.4,9.6,18.3,-30.7,20.2,/,/
COc1ccc(C(=O)Nc2cc(C(=O)c3ccccc3)c(C)oc2=O)cc1,117.1*,44.7,66.0*,21.6,60.2*,70.2*,43.0*
CCCN1C(=O)/C(=C/c2ccc(C)s2)NC1=S,-1.5,36.3,46.5*,-5.8,45.2*,12.2,40.5*

# Screening data (PubChem)
